Screens as filed in PubChem BioAssay.
Vaccinia mCherry – vaccinia inhibition (mCherry reporter); 0.63% of 310,000 active; Potency, µM (top dose mostly 36.5 µM), inactives show top-dose activity change, negative = inhibition, hits mostly inhibitors; Vaccinia virus mCherry reporter infection, fluorescence; calls by dose curve; tested in A549 cells; further: potency means the concentration at half of the fitted maximal effect; nearly all actives have a fitted effect of over 35% in size
Vaccinia Venus – inhibitors of vaccinia virus (Venus reporter); Vaccinia virus Venus reporter expression, fluorescence; Potency, µM (highest dose often 36.5 µM), inactives show top-dose activity change, negative = inhibition, usual class: inhibitors; 0.46% of 330,000 active; AID 720580; calls by dose curve; tested in A549 cells; further: potency means the concentration at half of the fitted maximal effect; nearly all actives have a fitted effect of over 30% in size
FMDV inh – antivirals against foot and mouth disease virus | AID 1159524 | Potency, µM (titrated, usually from 57.9 µM), without a hit: at the highest dose activity change, negative = inhibition, usual class: inhibitors | 1.2% of 410,000 active | FMDV antiviral cell-based qHTS; calls by dose curve; tested in HEK293T cells; further: read-out not given here; potency means the concentration at half of the fitted maximal effect; nearly all actives have a fitted effect of over 45% in size
LASV entry inh – inhibitors of Lassa virus binding or cell entry. Potency, µM (doses to about 37.9 µM), for inactives: at the highest dose activity change, negative = inhibition, hits mostly inhibitors. 1.2% of 300,000 active. AID 540256. Lassa virus pseudotype entry inhibition, cell reporter; calls by dose curve; tested in HEK293 cells; further: potency means the concentration at half of the fitted maximal effect; nearly all actives have a fitted effect of over 50% in size
HCMV inh – blocks human cytomegalovirus replication. HFF cells, HCMV-luciferase reporter, 72 h; stronger effect = lower value. activity change, negative = inhibition, % at 57.5 µM. 4.5% of 410,000 active; in the data active means activity change below about -60%; inconclusive means no clear call, values can overlap the other calls; inactive means above about -39%
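Cell-based, HFFs, 1000 cells/well, 16 h 37C; cpds in DMSO + HCMV-luc, MOI 1 PFU/cell; 72 h 37C; OneGlo luminescence after 5 min RT; norm. to buffer vs Salinomycin 10uM.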
MARV entry inh – Marburg virus entry inhibition. 1.8% of 300,000 active. Marburg virus pseudotyped entry inhibition, cell reporter. Potency, µM (doses to about 37.8 µM), for inactives: top-dose activity change, negative = inhibition, actives largely listed as inhibitors; calls by dose curve; tested in HEK293 cells; further: potency means the concentration at half of the fitted maximal effect
The depositor's hits bear a star; i = inactive; ? = inconclusive; . = no result given; + = active, no number; ! = not confirmed by another sample; [ ] = remark or other dose. This is a sample that favours compounds with a hit; in the whole collection about 6.5% have one here. On the % scale 0 is the no-effect control and ±100 the full control effect.

SMILES	Vaccinia mCherry	Vaccinia Venus	FMDV inh	LASV entry inh	HCMV inh	MARV entry inh
Cc1ccc(-c2cc(C(=O)N3CCCCCC3)no2)cc1	i	-7.2%	65.3%	?	26.5	?
Oc1ccc(Cc2ccccc2)c2cccnc12	?	?	-9.3%	-29.5%[46.1 µM]	-100.5*	?
O=Nc1c(O)n(Cc2c(Cl)cccc2Cl)c2ccccc12	?	-26.1%	?	-1.4%	-79.4*	?
COC(=O)c1ccc(NC(=O)CCn2cccn2)cc1	-7.8%	-1.1%	5.5%	11.4%[46.1 µM]	3.9	.
Cc1ccc(NC(=O)Cc2ccc(NC(=O)N3CCCCc4ccccc43)cc2)cc1Cl	-14.6%	-17.4%	-15.8%	?	-2.9	.
CC(=O)CCc1oc2ccc(C)cc2c1-c1ccccc1	-13.9%	-11.9%	-18.3%	3.98µM*	53.4	0.9%
C=CCOC(=O)C(C(C)=O)[C@@H](NC(=O)OC)c1ccc(F)cc1 (some centres undefined)	.	.	.	.	.	19.6%[14.2 µM]
CCCCNC(=O)c1ccccc1Cl	.	.	0.0%	27.4%	-107.0*	14.6%
C=C(C)C1CC=C(C)/C(=N\NC(=S)Nc2ccc(C)cc2)C1 (centres undefined)	-10.8%	-27.8%	27.3%	12.6µM*	-28.0	?
COCc1nnc(NC(=O)c2ccc(S(=O)(=O)N3CCCc4ccccc43)cc2)o1	?	?	-23.9%	?	-78.4*	?
COc1cccc(N2CCN(C(=O)c3cccn3-c3nnc(N4CCCCC4)s3)CC2)c1	-13.5%	-0.4%	-13.0%	?	0.0	.
Cc1ccc(CN2C(=O)c3ccccc3Sc3ccc(C(=O)NCc4ccco4)cc32)cc1	-15.1%	-7.2%	6.5%	?	-65.9*	.
Cc1cc(C)cc(NC(=S)NCc2ccc3[nH]c4c(c3c2)CCCC4)c1	?	-4.9%	-10.0%	3.66µM*	-39.6	?
Cc1ccccc1CNC(=O)Cc1csc2ccccc12	-10.6%	-14.5%	7.9%	10.2%[46.1 µM]	77.0	?
Oc1ccc(/C=N/Nc2cccc3cccnc23)c(O)c1	?	-23.3%	.	?	-21.7	?
COc1cc(NS(=O)(=O)c2ccc(NC(=S)NC(=O)CC(C)C)cc2)nc(OC)n1	11.2µM*	?	94.1%	8.0%	20.2	-16.2%[46.1 µM]
Cc1cn([C@H]2C[C@H](O)[C@@H](CCC(=O)NCc3ccccc3)O2)c(=O)[nH]c1=O	+	?	-13.6%	.	-10.6	.
Cc1oc(-c2ccc(C(=O)NCc3ccc(Cl)cc3)cc2)nc1CS(=O)(=O)c1ccccc1	-4.9%	-29.4%	-26.0%	-17.4%[46.1 µM]	-69.1*	.
CN(C)CCC=C1c2ccccc2COc2ccccc21	.	.	-9.7%[39.8 µM]	.	.	.
Cc1c(C(=O)NCC(C)(C)CN(C)C)cnn1-c1nccc(-c2ccccc2F)n1	-13.3%	-7.0%	-3.9%	.	.	.
CC(C)C[C@H]1CN([C@@H](CC(C)C)CN2CCC[C@@H]2CN2C(=S)NC[C@@H]2Cc2ccc(O)cc2)C(=S)N1CC1CCCCC1	-10.9%	-26.7%	-19.5%	.	-22.1	.
O=C(CSc1nnc(-c2cc(-c3cccs3)nc3ccccc23)o1)NC1CCCCC1	.	?	-16.1%	-3.8%	?	-13.0%
C[C@@H]1CCC2C(C)(C)C3CC21CC[C@@]3(C)O (some centres undefined)	.	.	-14.2%	.	.	.
O=c1oc(-c2ccccc2)cc(Cl)c1Cl	i	-10.3%	25.1µM*	?	-100.5*	11.2µM*
CC(C)(C)CC(=O)NCC(c1ccc2c(c1)OCO2)N1CCOCC1 (centres undefined)	0.4%	5.9%	-10.3%	-10.3%[46.1 µM]	-1.6	.
SMILES	Vaccinia mCherry	Vaccinia Venus	FMDV inh	LASV entry inh	HCMV inh	MARV entry inh
O=C(Nc1ccc(N2CCN(Cc3ccccc3F)CC2)cc1)c1ccc([N+](=O)[O-])o1	3.98µM*	?	?	-13.2%	-100.2*	?
Cc1cc(S(=O)(=O)NCCc2csc(-c3cccc(F)c3)n2)ccc1F	?	11.2µM*	21.5%	-9.2%[46.1 µM]	-2.5	.
Cc1cc(C)c(NC(=O)Cn2c(=O)n(CCCCC(=O)NCc3ccccc3Cl)c(=O)c3ccccc32)c(C)c1	-21.7%	-22.0%	-23.8%	23.9%[46.1 µM]	-1.5	-5.7%[46.1 µM]
Cc1nc2sc(C(c3cccs3)N3CCN(c4ccccc4)CC3)c(O)n2n1 (centres undefined)	-7.4%	-9.5%	-13.6%	.	-69.7*	.
CCC(C)NC(=O)c1c(N)n(/N=C/c2cccnc2)c2nc3ccccc3nc12 (centres undefined)	.	.	11.7%	-36.8%	-2.4	25.9µM*
CCCCCCCCCCCCCCCC[n+]1ccc(C)cc1	?	28.2µM*	.	.	.	.
CCOc1ccc(N(CC(=O)NC2CCCCC2)C(=O)CCCC(=O)Nc2ccccn2)cc1	i	-26.5%	42.9%	10µM*	22.5	-0.9%[46.1 µM]
Cc1ccc(C(=O)Nc2ccccc2C(N)=O)o1	.	.	0.0%	?	29.1	5.8%
COc1ccccc1NCC(=O)N/N=C/c1cccnc1	-12.9%	-3.3%	-7.2%	-22.9%[14.3 µM]	20.8	-6.6%
CC/C(=N/NC(=O)c1ccc2c(c1)OCO2)c1ccccc1O	.	.	50.1%	.	-97.9*	.
COc1ccc(-c2c/c(=N\c3nc(-c4ccccc4)c(C)s3)c3ccccc3o2)cc1O	.	?	?	?	-95.9*	?
COc1ccc(CSc2nc3ccncc3n2Cc2nc(-c3ccc(OC)c(OC)c3)oc2C)cc1	-15.8%	-5.6%	9.8%	.	33.9	-11.6%[46.1 µM]
N#Cc1ccc(-c2ccc(OCC(=O)Nc3cccnc3)cc2)cc1	-10.7%	-14.5%	?	-13.9%	-68.8*	?
CCC(=O)c1cn(CC(=O)Nc2cccc(C)c2C)c2ccccc12	-16.8%	-0.7%	-17.5%	-2.7%	3.6	-19.5%
O=C(CSc1nccn1Cc1ccc(F)cc1)NC1CCCC1	-13.3%	-13.8%	-22.3%	-8.5%	-64.7*!	6.7%
CN(C)CCNc1ccc(-c2nn(C)c(=O)c3ccccc23)cc1[N+](=O)[O-]	-13.2%	-15.0%	3.8%	-2.4%[46.1 µM]	2.9	?
Cc1ccc2c(c1)C1CN(C)CCC1N2C(=S)NC(=O)c1ccc(Br)cc1 (centres undefined)	.	.	?	.	-62.3*	.
CC1=C(C(=O)Nc2ccccc2)C(c2ccccn2)n2nc(SCc3ccccc3Cl)nc2N1 (centres undefined)	-10.0%	-7.5%	-13.8%	-14.8%[46.1 µM]	?	-1.7%[46.1 µM]
Cc1cc(C)cc(C(=O)N2CC(=O)Nc3ccc(C)cc3C2c2ccccc2)c1 (centres undefined)	-28.9%	-27.2%	20.2%	?	39.0	.
CCOC(=O)c1ccc(NC(=O)NCCOCCn2c(=O)oc3ccccc32)cc1	-9.4%	-14.0%	?	0.2%[46.1 µM]	-27.1	-25.8%[46.1 µM]
C=CCN(c1ccccc1)S(=O)(=O)c1cccc(C(=O)Nc2ccncc2)c1	-5.7%	-16.1%	22.4µM*	?	-75.1*	?
O=S(=O)(c1cccc2cccnc12)N1CCc2ccccc21	.	-24.9%	6.8%	4.2%	-62.7*	-7.1%
